Results on 32 molecules are retold here after PubChem BioAssay (NCATS).

Test [1] concerns the target Glutaminase kidney isoform, mitochondrial (Homo sapiens) (UniProt O94925). The experiment in a line: qHTS for Inhibitors of Glutaminase (GLS): LOPAC Validation (AID 624146).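 Note: glutamate product detected by oxidase and peroxidase coupled Amplex red fluorescence gain; nearly all actives have a fitted effect of over 60% in size.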 Conditions: glutaminase enzyme activity inhibition; series mostly up to 46.1 µM. In outline:
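Coupled fluorescence readout: glutamate oxidase/HRP/Amplex Red detect glutamate formed by hKGA from L-glutamine (1 mM solution added). Buffer 45 mM KH2PO4 pH 8.2, 0.02% Tween-20; reads at t0 and 30 min RT.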
(In general: In qHTS, concentration-response curves come from the screen itself.)

Test [2] is described as follows: qHTS of Trypanosoma Brucei Inhibitors: LOPAC Validation (AID 624147). Conditions: purified enzyme assay, luminescence, 45 min; series mostly up to 57.5 µM. In a few lines: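 T. brucei PYK with substrate was exposed to pin-transferred compounds across a concentration series, then started with 130 uM ADP (final). After 45 min at room temperature, Kinase-Glo Plus luminescence was read, normalized and curve-fitted.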

In test [3] the target is Glucagon-like peptide 1 receptor (Homo sapiens) (UniProt P43220). The experiment in a line: qHTS of GLP-1 Receptor Agonists: LOPAC Validation (AID 624148).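 Note: higher luminescence signal means agonism.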 Conditions: GLP-1R agonist cell assay; series mostly up to 46.1 µM. In outline: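 HEK293 cells stably co-expressing a cAMP-responsive luciferase reporter and a hypersensitive GLP-1R were plated 12 h at 37 °C and exposed to compounds for 4-6 hr at 37 °C, 5% CO2. Luminescence was read 12 min after adding detection reagent.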
Glucagon-like peptide 1 receptor (Homo sapiens), sequence (P43220 whole entry, looked up): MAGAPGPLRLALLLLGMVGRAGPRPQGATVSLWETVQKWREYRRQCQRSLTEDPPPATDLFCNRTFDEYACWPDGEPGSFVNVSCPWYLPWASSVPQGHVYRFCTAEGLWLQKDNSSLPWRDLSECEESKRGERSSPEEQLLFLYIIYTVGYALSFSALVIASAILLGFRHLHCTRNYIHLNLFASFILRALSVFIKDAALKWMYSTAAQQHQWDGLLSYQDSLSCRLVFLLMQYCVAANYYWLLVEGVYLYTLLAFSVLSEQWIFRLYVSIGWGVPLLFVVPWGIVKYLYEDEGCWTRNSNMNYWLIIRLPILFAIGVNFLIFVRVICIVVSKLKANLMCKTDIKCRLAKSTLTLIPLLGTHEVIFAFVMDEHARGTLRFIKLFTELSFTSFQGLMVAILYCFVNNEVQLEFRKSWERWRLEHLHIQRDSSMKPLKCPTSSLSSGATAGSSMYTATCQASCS

Test [4] is described as follows: qHTS of Nrf2 Activators: LOPAC Validation (AID 624149). Conditions: Nrf2/ARE reporter cell assay; series mostly up to 46.1 µM. In outline: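 AREc32_Fluc cells, 1000/well, OPTI-MEM + 5% FBS, o/n 37 deg C 5% CO2; compound pin-transfer, 24 hr 37 deg C; Steady-Glo 30 min RT, luminescence read.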
A short description of test [5]: HTS Assay for Allosteric Antagonists of the Human D2 Dopamine Receptor: Hit Validation in HTRF (AID 624455). Conditions: Cells stably expressing D1 dopamine receptor, inhibition mode; series mostly up to 46.1 µM. In outline:
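HTRF read-out; cells stably expressing D1 receptor; hits scored for inhibition of D1-mediated response. Primary screen: calcium flux, force-coupled inducible Hek293 Trex D2 line, antagonism vs EC80 dopamine.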
In general terms: In TR-FRET formats the signal depends on donor and acceptor labels being close together.

Test [6] deals with Voltage-gated inwardly rectifying potassium channel KCNH2 (Homo sapiens) (UniProt Q12809). Briefly: qHTS Assay for Small Molecule Inhibitors of the Human hERG Channel Activity (AID 588834).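 Note: lower thallium flux fluorescence means stronger hERG block; nearly all actives have a fitted effect of over 50% in size.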 Note: potency is the fitted concentration of half-maximal effect. Conditions: U2OS BacMam hERG, FluxOR thallium flux fluorescence; series mostly up to 46.1 µM. In outline: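 Homogeneous FluxOR thallium flux assay using hERG-expressing U2OS cells (BacMam). Compound treatment about 10 minutes preceded stimulation; reduced fluorescence taken as channel block.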
Voltage-gated inwardly rectifying potassium channel KCNH2 (Homo sapiens), sequence (Q12809 whole entry, looked up): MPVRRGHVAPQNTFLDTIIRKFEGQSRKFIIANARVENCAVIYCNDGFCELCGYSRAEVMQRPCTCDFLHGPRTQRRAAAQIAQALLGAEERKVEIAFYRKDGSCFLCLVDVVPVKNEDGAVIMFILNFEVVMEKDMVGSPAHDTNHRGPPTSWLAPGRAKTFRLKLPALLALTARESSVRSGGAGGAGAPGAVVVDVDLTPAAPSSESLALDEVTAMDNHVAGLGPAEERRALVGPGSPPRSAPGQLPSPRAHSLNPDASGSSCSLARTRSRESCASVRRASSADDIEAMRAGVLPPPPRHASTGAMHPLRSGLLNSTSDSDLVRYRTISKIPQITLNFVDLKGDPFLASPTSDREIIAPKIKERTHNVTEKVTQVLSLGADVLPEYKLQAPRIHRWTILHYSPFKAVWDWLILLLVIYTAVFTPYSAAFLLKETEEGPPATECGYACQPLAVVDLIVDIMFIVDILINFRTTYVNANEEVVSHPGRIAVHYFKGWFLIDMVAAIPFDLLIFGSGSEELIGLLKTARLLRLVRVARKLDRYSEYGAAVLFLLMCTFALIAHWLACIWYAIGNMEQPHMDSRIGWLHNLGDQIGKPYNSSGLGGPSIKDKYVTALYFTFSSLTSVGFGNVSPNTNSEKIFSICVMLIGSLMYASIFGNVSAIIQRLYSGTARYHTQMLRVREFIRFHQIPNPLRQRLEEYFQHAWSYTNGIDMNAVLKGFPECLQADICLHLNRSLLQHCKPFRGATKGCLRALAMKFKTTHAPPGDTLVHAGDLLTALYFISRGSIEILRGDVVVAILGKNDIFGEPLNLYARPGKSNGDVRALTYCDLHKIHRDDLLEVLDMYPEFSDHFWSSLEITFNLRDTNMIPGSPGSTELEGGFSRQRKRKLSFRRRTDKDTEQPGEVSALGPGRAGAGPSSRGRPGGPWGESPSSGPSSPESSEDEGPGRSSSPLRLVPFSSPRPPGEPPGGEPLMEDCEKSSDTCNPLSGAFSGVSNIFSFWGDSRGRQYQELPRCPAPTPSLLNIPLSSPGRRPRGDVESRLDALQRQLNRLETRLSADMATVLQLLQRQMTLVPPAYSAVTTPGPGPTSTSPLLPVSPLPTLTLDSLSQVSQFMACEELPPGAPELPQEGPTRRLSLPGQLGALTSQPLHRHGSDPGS

Test [7] has as its target Luciferin 4-monooxygenase (Photinus pyralis) (UniProt P08659). Briefly: Biochemical firefly luciferase enzyme assay for NPC (AID 624030).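 Note: purified P. pyralis luciferase at 10 nM with luciferin and ATP substrate; nearly all actives have a fitted effect of over 70% in size.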 Conditions: purified P. pyralis luciferase, luminescence, 5 min; series mostly up to 58.6 µM. In outline: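 Counter-screen for direct inhibition of the luciferase enzyme by approved-drug library compounds, run at 10 nM enzyme in 50 mM Tris acetate (final). Luminescence was read within 5 min of enzyme-buffer addition and normalized to PTC124 versus DMSO (0%).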

Test [8] in a line: S16 Schwann cell viability assay (CellTiter-Glo assay) (AID 624031).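 Note: cellular ATP luminescence as a viability measure; nearly all actives have a fitted effect of over 70% in size.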 Conditions: S16 rat Schwann cells viability, 24 h; series mostly up to 57.5 µM. In a few lines:
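CellTiter-Glo ATP luminescence counter-screen in untransfected S16 rat Schwann cells, 24h compound exposure at 37 degree Celsius after overnight seeding (500-750 cells/well); response scaled between cell-free wells and DMSO (0% activity), curves classed by r2 and magnitude.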

Test [9] is described as follows: S16 Schwann cell PMP22 intronic element beta-lactamase assay (AID 624044; calls by dose curve; note: nearly all actives have a fitted effect of over 15% in size; note: potency is the fitted concentration of half-maximal effect). Conditions: S16 rat Schwann cells, PMP22 element beta-lactamase FRET, 24 h; series mostly up to 38.3 µM. In a few lines: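 Beta-lactamase reporter under a PMP22 intronic regulatory element in stable S16 rat Schwann cells; 24 h compound exposure. 460 nm blue signal normalized between DMSO (0%) and potassium clavulanate, with 535 nm FRET tracking viability; curves classed by r2 and response.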

Test [10] is described as follows: Cytotoxicity counterscreen for NFkB agonists and antagonists (AID 624476).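 Note: cells exposed to compound for 48 hours.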 Note: potency is the fitted concentration of half-maximal effect. Conditions: NFkB reporter cell line viability counterscreen; series mostly up to 46.1 µM. For orientation: A counterscreen serves to expose hits that act by an unwanted route or on another target.
A short description of test [11]: qHTS Assay for Identification of Small Molecule Agonists for NFkB Signaling Pathway. (AID 624478).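 Note: compounds tested together with TNF alpha at its EC50 of 10 pM.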 Conditions: NFkB pathway reporter cell assay, agonist mode, cells co-stimulated with 10 pM TNF alpha; series mostly up to 46.1 µM. In outline:
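Read-out: 460/530 nm emission at 405 nm excitation after 2 h LiveBLAzer loading; ME-180 NFkB-bla reporter cells exposed 5 h at 37 C to compounds with 10 pM TNF alpha final.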

Records with an inconclusive call do not appear. Entries that show only a call come without a potency. Activity calls are given as the source filed them. Unless noted, calls come from the whole dose curve; as a rule, active = well fitted curve in the direction sought with a large enough effect; inconclusive = small, poorly fitted or top-dose-only effect, or another doubt; inactive = no such curve, though single readings can be large; an effect the other way counts as inactive or inconclusive.

Luciferin 4-monooxygenase (Photinus pyralis), sequence (P08659 whole entry, looked up): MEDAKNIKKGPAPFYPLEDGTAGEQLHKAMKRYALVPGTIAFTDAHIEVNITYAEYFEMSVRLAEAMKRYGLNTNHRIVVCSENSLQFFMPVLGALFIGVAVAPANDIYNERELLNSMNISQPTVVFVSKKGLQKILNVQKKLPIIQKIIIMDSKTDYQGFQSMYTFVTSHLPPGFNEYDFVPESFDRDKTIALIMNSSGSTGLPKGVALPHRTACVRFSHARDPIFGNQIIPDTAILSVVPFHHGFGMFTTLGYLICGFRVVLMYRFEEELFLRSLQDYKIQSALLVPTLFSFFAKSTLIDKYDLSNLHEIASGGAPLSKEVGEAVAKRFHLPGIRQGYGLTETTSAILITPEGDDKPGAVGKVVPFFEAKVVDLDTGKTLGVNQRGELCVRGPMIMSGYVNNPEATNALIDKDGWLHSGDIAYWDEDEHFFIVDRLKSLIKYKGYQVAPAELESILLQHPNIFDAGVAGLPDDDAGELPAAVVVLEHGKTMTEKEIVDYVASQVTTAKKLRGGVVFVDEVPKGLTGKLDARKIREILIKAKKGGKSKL
Glutaminase kidney isoform, mitochondrial (Homo sapiens), sequence (O94925 whole entry, looked up, canonical isoform): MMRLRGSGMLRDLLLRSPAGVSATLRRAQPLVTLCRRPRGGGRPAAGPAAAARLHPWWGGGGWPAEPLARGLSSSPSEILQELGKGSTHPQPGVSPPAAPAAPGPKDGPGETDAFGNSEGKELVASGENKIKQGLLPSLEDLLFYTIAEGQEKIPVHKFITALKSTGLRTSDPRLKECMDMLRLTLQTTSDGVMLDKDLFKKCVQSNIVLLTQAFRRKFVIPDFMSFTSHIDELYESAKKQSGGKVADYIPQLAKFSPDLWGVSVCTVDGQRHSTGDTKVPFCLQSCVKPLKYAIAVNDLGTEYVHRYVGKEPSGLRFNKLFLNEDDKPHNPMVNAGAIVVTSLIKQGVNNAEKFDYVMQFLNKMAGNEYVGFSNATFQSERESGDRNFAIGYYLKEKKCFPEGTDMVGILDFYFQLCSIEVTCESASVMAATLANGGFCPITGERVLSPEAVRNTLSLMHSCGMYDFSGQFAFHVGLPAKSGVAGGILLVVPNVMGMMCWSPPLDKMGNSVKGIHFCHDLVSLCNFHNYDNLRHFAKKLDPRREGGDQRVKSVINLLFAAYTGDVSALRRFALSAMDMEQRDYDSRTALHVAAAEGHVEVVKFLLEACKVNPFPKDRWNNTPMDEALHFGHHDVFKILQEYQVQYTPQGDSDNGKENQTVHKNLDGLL

For `C=CCc1cccc(C=NNC(=O)CN2CCN(Cc3ccccc3)CC2)c1O`, the result in test [1], in test [2], in test [3], in [4] and in test [5] was inactive.

On to `N#Cc1c(N(CC(=O)O)CC(=O)O)sc(C(=O)O)c1CC(=O)O`, for which the Potency entry in [6] and in test [9] was “inactive” in each case. For the same molecule, the outcome in test [7] and in test [8] was inactive.

Take `Clc1ccc(COC(Cn2ccnc2)c2ccc(Cl)cc2Cl)c(Cl)c1` (centres undefined): the Potency in test [6] was 4.47 µM (active). The outcome in test [7] and in test [8] was inactive. Also, the Potency entry in test [9] was “inactive”.

`CN(C)CCN(Cc1ccc(Cl)cc1)c1ccccn1`: in test [7], the molecule was called inactive.

Turning to `O=C(O)c1nc(=O)[nH]c(=O)[nH]1`, the Potency result in test [6] and in [9] was “inactive” each time. Further, the molecule was classed as inactive in [7] and in test [8].

Consider `CC[C@H](C)C(=O)O[C@H]1C[C@H](O)C=C2C=C[C@H](C)[C@H](CC[C@@H](O)C[C@@H](O)CC(=O)O)[C@H]21`, for which the Potency entry in test [6] is “inactive”.

In the case of `CCNC(=O)[C@H]1O[C@@H](n2cnc3c(N)nc(NCCc4ccc(CCC(=O)O)cc4)nc32)[C@H](O)[C@H]1O`, in test [6], the Potency result was “inactive”.

As to `COc1ccc2c(c1)CC[C@H]1[C@@H]2CC[C@]2(C)[C@@H](NCCCCCCN3C(=O)C=CC3=O)CC[C@H]12`, the Potency entry in test [10] was “inactive”. In addition, the molecule was classed as inactive in test [11].

As to `Fc1ccc(C(c2ccc(F)cc2)N2CCN(CC=Cc3ccccc3)CC2)cc1`, the result in test [7] was inactive. For the same molecule, the Potency entry in test [9] was “inactive”.

On to `C=C1c2cccc(O)c2C(O)=C2C(=O)[C@@]3(O)C(O)=C(C(N)=O)C(=O)[C@@H](N(C)C)[C@@H]3[C@@H](O)[C@H]12`, for which the molecule was classed as inactive in test [7]. In addition, the Potency result in [9] is “inactive”.

On to `CN1CCN2c3ncccc3Cc3ccccc3C2C1` (centres undefined), for which the Potency entry in test [6] and in test [9] was “inactive” in each case. For the same molecule, the result in test [7] and in test [8] was inactive.

In the case of `COc1ccnc(CS(=O)c2nc3ccc(OC(F)F)cc3[nH]2)c1OC` (centres undefined), the molecule was classed as inactive in test [7] and in test [8]. Besides, the Potency entry in test [9] is “inactive”.

On to `COc1c(C)c2c(c(O)c1CC=C(C)CCC(=O)OCCN1CCOCC1)C(=O)OC2`, for which the Potency result in test [6] was “inactive”. Besides, the molecule was called inactive in test [7]. Also, in [9], the Potency was 2.82 µM (active).

Consider `CCC(=O)OCC(=O)[C@@]1(OC(=O)CC)[C@@H](C)C[C@@H]2[C@H]3CCC4=CC(=O)C=C[C@]4(C)[C@@]3(F)[C@@H](O)C[C@@]21C`, for which the molecule was classed as inactive in test [7].

In the case of `CCOC(=O)[C@@H](N)CCC(=O)N[C@@H](CSCc1ccccc1)C(=O)N[C@@H](C(=O)OCC)c1ccccc1`, in test [10], the Potency result was “inactive”.

Consider `CN1CC(=O)N2C(Cc3c([nH]c4ccccc34)[C@H]2c2ccc3c(c2)OCO3)C1=O` (some centres undefined), for which the Potency entry in test [6] and in [9] was “inactive” in each case. The molecule was called inactive in test [7] and in test [8].

As to `CCCCCCCCCCCCCCCC(=O)O[C@H]1[C@@H](O)[C@@H](O)[C@@H]([C@H](NC(=O)[C@@H]2C[C@@H](CCC)CN2C)[C@H](C)Cl)O[C@@H]1SC`, the molecule was classed as inactive in [7].

In the case of `COc1ccc(-c2nc3ccc(C4=NNC(=O)CC4C)cc3[nH]2)cc1` (centres undefined), the Potency entry in [6] is “inactive”.

As to `O=C(O)Cc1cccc(OCCCN(Cc2cccc(C(F)(F)F)c2Cl)CC(c2ccccc2)c2ccccc2)c1`, the Potency in [10] was 26.4 µM (active).

On to `NCC1CCC(C(=O)O)CC1` (centres undefined), for which the Potency result in test [6] and in [9] was “inactive” throughout. Besides, the outcome in test [7] and in test [8] was inactive.

Consider `CC[C@]1(O)C[C@H]2CN(CCC3=c4ccccc4=N[C]3[C@@](C(=O)OC)(c3cc4c(cc3OC)N(C)[C@H]3[C@@](O)(C(N)=O)[C@H](O)[C@]5(CC)C=CCN6CC[C@]43[C@@H]65)C2)C1`, for which the call in test [7] was inactive.

For the molecule `C[C@@H](O[C@H]1OCCN(Cc2n[nH]c(=O)[nH]2)[C@@H]1c1ccc(F)cc1)c1cc(C(F)(F)F)cc(C(F)(F)F)c1`, the result in test [7] and in test [11] was inactive. In test [10], the Potency was 29.6 µM (active).

`Cn1cc(-c2ccc3nnc(Sc4ccc5ncccc5c4)n3n2)cn1`: in test [10], the Potency result was “inactive”.

Regarding `Cc1cc2nc3c(=O)[nH]c(=O)nc-3n(CC(O)C(O)C(O)CO)c2cc1C` (centres undefined), the outcome in test [7] and in test [8] was inactive. Moreover, in test [9], the Potency entry is “inactive”.

On to `CCCCC(F)(F)[C@@]1(O)CC[C@H]2[C@H](CC(=O)[C@@H]2CCCCCCC(=O)O)O1`, for which the outcome in [7] was inactive.

Take `NS(=O)(=O)c1cc(Cl)c(Cl)c(S(N)(=O)=O)c1`: the Potency entry in test [6] is “inactive”. Further, the molecule was called inactive in [7] and in [8].

As for `CC[C@@H]([C@H](C)O)n1ncn(-c2ccc(N3CCN(c4ccc(OCC5CO[C@@](Cn6cncn6)(c6ccc(F)cc6F)C5)cc4)CC3)cc2)c1=O` (some centres undefined), in [7], the outcome was inactive.

On to `O=C(CCCN1CCN(c2ccc(F)cc2)CC1)NC1c2ccccc2CSc2ccccc21` (centres undefined), for which the molecule was classed as inactive in test [7].

Consider `N#CC(c1ccc(Cl)cc1)c1c(Cl)cc(-n2ncc(=O)[nH]c2=O)cc1Cl` (centres undefined), for which the Potency entry in test [6] and in [9] was “inactive” in each case. Moreover, in [8], the molecule was classed as inactive.

Consider `CS(=O)(=O)c1ccc(C2=C(c3ccccc3)C(=O)OC2)cc1`, for which the Potency entry in test [6] and in [9] was “inactive” throughout. Besides, the molecule was classed as inactive in test [7] and in [8].

Take `O=C1CN2Cc3c(ccc(Cl)c3Cl)N=C2N1`: the outcome in test [7] and in test [11] was inactive. Further, in test [10], the Potency result is “inactive”.

With `CCC[C@H](N[C@@H](C)C(=O)N1[C@@H]2CCCC[C@H]2C[C@H]1C(=O)O)C(=O)OCC`, the molecule was called inactive in test [7].
